From PubChem BioAssay
Inconclusive results are not listed. Calls of active or inactive are those of the source.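 How the source made its calls, unless noted: active means normalized viability below 100% at a tested concentration; inactive means the rest.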

Tests used:
[1] = viability loss in pontine glioma line – cell-based, SU-DIPG-XVII, MIPE5.0, CellTiter-Glo, qHTS, dose response (AID 1347060; cut-off not given, nearly all actives have AC50 up to about 26 µM;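 further: cells exposed to compound for 48 hours before viability readout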); conditions: CellTiter-Glo ATP luminescence
[2] = viability loss in pontine glioma line – cell-based, JHH-DIPG-1, MIPE4.0, CellTiter-Glo, qHTS, dose response (AID 1347062; cut-off not given, nearly all actives have AC50 up to about 27 µM;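 further: cells exposed to compound for two days before readout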); conditions: JHH-DIPG-1 viability, CellTiter-Glo ATP luminescence
[3] = viability loss in pontine glioma line – cell-based, SU-DIPG-IV, MIPE4.0, CellTiter-Glo, qHTS, dose response (AID 1347063; cut-off not given, nearly all actives have AC50 up to about 30 µM;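 further: compound exposure lasted 48 hours before the viability readout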); conditions: CellTiter-Glo ATP luminescence
[4] = viability loss in pontine glioma line – cell-based, SU-DIPG-XXV, MIPE5.0, CellTiter-Glo, qHTS, dose response (AID 1347065; cut-off not given, nearly all actives have AC50 up to about 26 µM;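 further: cells exposed to compound for 48 hours before ATP readout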); conditions: CellTiter-Glo ATP luminescence
[5] = JHH-DIPG-1 glioma cell viability, MIPE5.0 library, CellTiter-Glo luminescence, qHTS (AID 1347067; cut-off not given, nearly all actives have AC50 up to about 26 µM;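 further: cells exposed to compound for 48 hours before readout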); conditions: JHH-DIPG-1 glioma viability, CellTiter-Glo ATP luminescence
[6] = viability loss with induced miR-34 in A549 – imaging, A549 dox-inducible miR-34, nuclei and caspase counts, primary screen (AID 1347080;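 active means compounds whose cell count with miR-34 switched on is under 0.7 times the count with it off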); conditions: A549 miR-34 inducible, Hoechst nuclei count, 48 h
[7] = MELAS cybrid and Rieske KO viability enhancers – cell-based, MELAS cybrids, Rieske KO mouse fibroblasts, CellTiter-Glo, primary screen (AID 1508586;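 active means mean z-score across replicates of 1.96 or higher in either the MELAS or the Rieske mutant cell line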;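 further: z relative to plate mean and SD of compound and empty wells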); conditions: low glucose
[8] = growth inhibition, single agent or in combination, cell-based, chromothripsis tumors, cisplatin or BGB combos (AID 1671449; in the data active means inhibition above about 80%;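 further: cells exposed for 96 hours; 0% = vehicle DMSO and 100% = killing by high DMSO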); conditions: LFS_MB_P medulloblastoma cells
[9] = growth inhibition, single agent and combos, cell-based, chromothripsis tumors, cisplatin or BGB combos (AID 1671450; in the data active means inhibition above about 80%;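 further: cells exposed to compound for four days; 0% = vehicle DMSO and 100% = cell killing by high DMSO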); conditions: HDN33 neuroblastoma cells, stronger effect = higher value
[10] = growth inhibition, single agents and combos, ICB984, cell-based, cisplatin or BGB combos, synergistic combos for chromothripsis tumors (AID 1671451; call rule not given here;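 further: cells exposed for 96 hours before readout; 0% = vehicle DMSO and 100% = killing by high DMSO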); conditions: ICB984 medulloblastoma cells, drug combinations, stronger effect = higher value
[11] = growth inhibition, single agents and combos, HTB85, cell-based, BGB or cisplatin IC20 combos, synergistic combos for chromothripsis tumors (AID 1671453; in the data active means inhibition above about 80%;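 further: cells exposed for 96 hours before readout; 0% = vehicle DMSO and 100% = high DMSO killing control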); conditions: HTB85 osteosarcoma cells, drug combinations, stronger effect = higher value
[12] = growth inhibition, MDA-MB-436, cell-based, BGB or cisplatin combos, synergistic combos for chromothripsis tumors (AID 1671458; call rule not given here;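 further: cells exposed for 96 hours; 0% = vehicle DMSO and 100% = killing by high DMSO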); conditions: MDA-MB-436 breast carcinoma growth inhibition, drug combinations, stronger effect = higher value
[13] = BT084 cell growth, single and combined drugs, ICGC_MB145, cisplatin and BGB IC40 combos (AID 1671461; in the data active means inhibition above about 80%;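 further: cells exposed to drugs for 96 hours; 0% = vehicle DMSO and 100% = high DMSO full killing control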); conditions: BT084 medulloblastoma cells, drug combinations, stronger effect = higher value
[14] = RCMB18 cell growth, single agent and combined, cisplatin and BGB IC40 combos (AID 1671462; in the data active means inhibition above about 80%;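 further: cells exposed to compound for four days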); conditions: RCMB18 medulloblastoma cells, stronger effect = higher value
[15] = CRL1545 cell growth, single agent and combined, cisplatin and BGB IC20 combos (AID 1671464; in the data active means inhibition above about 80%;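 further: cells exposed to compound for 96 hours before readout; 0% = vehicle DMSO and 100% = high DMSO killing control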); conditions: CRL1545 osteosarcoma cells, stronger effect = higher value
[16] = growth inhibition of DIPG cells – cell-based, MIPE4.0 library, CellTiter-Glo luminescence, qHTS (AID 1347066; cut-off not given, nearly all actives have AC50 up to about 30 µM;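 further: cells exposed to compound for 48 hours before readout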); conditions: SU-DIPG-VI viability, CellTiter-Glo ATP luminescence
[17] = growth inhibition of DIPG cells – cell-based, MIPE5.0 library, qHTS (AID 1347068; cut-off not given, nearly all actives have IC50 up to about 30 µM;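 further: cells exposed to compound for 48 hours before viability readout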); conditions: SU-DIPG-XXV viability
[18] = compounds altering HSF1 focus formation in cells – imaging, Selleck Cancer Library (AID 1347162; in the data active means plate-normalised HSF1 focus index below about 0.46); conditions: human cells, HSF1 nuclear foci imaging, at 10 µM; SSMD: measured here: HSF1 foci SSMD mean; cell count: measured here: cell number; plate-normalised HSF1 focus index: stronger effect = lower value
[19] = drug combination growth inhibition, ovarian cancer – cell-based, oncology-focused library, rucaparib conditional, profiling panel (AID 1508598); conditions: patient-derived ovarian cancer cells, CellTiter-Glo viability, 144 h, stronger effect = lower value
[20] = stronger effect = lower value, cell number ratio, induced over uninduced
[21] = measured here: relative caspase fold change +Dox/-Dox
[22] = measured here: total cells with miR-34 induction, stronger effect = lower value
[23] = measured here: total cells without miR-34 induction
[24] = MELAS cybrid survival, CellTiter-Glo 48 h, stronger effect = higher value
[25] = Rieske KO mouse fibroblast survival, CellTiter-Glo 72 h
[26] = measured here: with BGB IC20 combination, at 0.5 µM
[27] = measured here: with cisplatin IC20 combination, at 0.5 µM

## Cc1ccc2nc(NCCN)c3ncc(C)n3c2c1
[1]
  AC50: 8.33 µM (active)
[2]
  AC50: 2.35 µM (active)
[3]
  AC50: 20.9 µM (active)
[4]
  AC50: 8.33 µM (active)
[5]
  AC50: 13.2 µM (active)
[6]; [20]
  fold change: 1.09 (inactive)
[6]; [21]
  fold change: 0.561
[6]; [22]
  cell count: 6190
[6]; [23]
  cell count: 5680
[7]; [24]
  z-score: -0.409 (inactive)
[7]; [25]
  z-score: -2.24
[8]; at 0.5 µM, stronger effect = higher value
  inhibition: 11.2% (inactive)
[8]; measured here: combination with BGB IC20, at 0.005 µM
  inhibition: 0.796%
[8]; measured here: combination with BGB IC40, at 0.005 µM
  inhibition: -31.1%
[8]; measured here: combination with BGB IC40, at 0.05 µM
  inhibition: -6.91%
[8]; measured here: combination with cisplatin, at 0.5 µM, stronger effect = higher value
  inhibition: 74.2%
[8]; measured here: combination with cisplatin, at 5 µM, stronger effect = higher value
  inhibition: -17.8%
[9]; BGB combo, at 5 µM
  inhibition: 63.5%
[9]; at 0.5 µM
  inhibition: -5% (inactive)
[9]; cisplatin combo, at 5 µM
  inhibition: 55.9%
[9]; [26]
  inhibition: -7.6%
[9]; [27]
  inhibition: 2.54%
[9]; single agent, at 5 µM
  inhibition: 57.3%
[10]; BGB IC20 combo, at 0.005 µM
  inhibition: 10.7%
[10]; BGB IC40 combo, at 0.005 µM
  inhibition: -98.8%
[10]; BGB IC40 combo, at 0.05 µM
  inhibition: 52.7%
[10]; at 0.5 µM
  inhibition: -16% (inactive)
[10]; cisplatin combo, at 0.05 µM
  inhibition: 50.8%
[10]; cisplatin combo, at 0.5 µM
  inhibition: -17.9%
[10]; cisplatin combo, at 5 µM
  inhibition: -22.2%
[10]; measured here: 5 uM single agent, at 5 µM
  inhibition: -10.1%
[11]; at 0.5 µM
  inhibition: 7.35% (inactive)
[11]; measured here: with BGB IC20, at 0.5 µM
  inhibition: 19.2%
[11]; measured here: with BGB IC20, at 5 µM
  inhibition: 98.1%
[11]; measured here: with cisplatin IC20, at 0.5 µM
  inhibition: -7.65%
[11]; measured here: with cisplatin IC20, at 5 µM
  inhibition: 89.2%
[11]; single agent, at 5 µM
  inhibition: 91.7%
[12]; at 0.5 µM
  inhibition: -3.06% (inactive)
[12]; measured here: BGB combination, at 0.5 µM
  inhibition: -13.7%
[12]; measured here: BGB combination, at 5 µM
  inhibition: 65.6%
[12]; measured here: cisplatin combination, at 0.5 µM
  inhibition: 6.41%
[12]; measured here: cisplatin combination, at 5 µM
  inhibition: 80.2%
[13]; at 0.5 µM
  inhibition: 4.08% (inactive)
[13]; cisplatin combination, at 0.5 µM
  inhibition: -3.36%
[13]; cisplatin combination, at 5 µM
  inhibition: 46.6%
[13]; measured here: BGB IC40 combination 0.05 uM, at 0.05 µM
  inhibition: -4.49%
[13]; single agent, at 5 µM
  inhibition: 32.4%
[14]; at 0.5 µM
  inhibition: 1.56% (inactive)
[14]; cisplatin combo, at 5 µM
  inhibition: 76%
[14]; measured here: BGB IC40 combination, at 0.05 µM
  inhibition: 1.88%
[14]; measured here: combination with cisplatin, at 0.5 µM
  inhibition: 32.9%
[14]; single agent, at 5 µM
  inhibition: 33.3%
[15]; at 0.5 µM
  inhibition: -12.7% (inactive)
[15]; [26]
  inhibition: -11.3%
[15]; [27]
  inhibition: -13.3%
[15]; single agent, at 0.05 µM
  inhibition: -17.3%
[15]; single agent, at 5 µM
  inhibition: 99.7%

## O=C(NC1CCNCC1)c1[nH]ncc1NC(=O)c1c(Cl)cccc1Cl
[1]
  AC50: 6.61 µM (active)
[2]
  AC50: 0.418 µM (active)
[3]
  AC50: 0.935 µM (active)
[4]
  AC50: 7.42 µM (active)
[16]
  outcome: inactive
[5]
  AC50: 1.86 µM (active)
[17]
  IC50: 4.68 µM (active)
[6]; [20]
  fold change: 1.06 (inactive)
[6]; [21]
  fold change: 0.925
[6]; [22]
  cell count: 1340
[6]; [23]
  cell count: 1260
[18]
  SSMD: -4.94
  cell count: 7300
  plate-normalised HSF1 focus index: 0.823 (inactive)
[7]; [24]
  z-score: 0.31 (inactive)
[7]; [25]
  z-score: -1.14
[19]; at 0.000305 µM, OCI-C5x cells, with rucaparib 10 µM, 100% = cells with rucaparib alone
  viability: 126% (inactive)
[19]; at 0.000305 µM, OCI-C5x cells, without rucaparib
  viability: 105% (inactive)
[19]; at 0.000305 µM, OCI-P5x cells, with rucaparib 20 µM, 100% = cells with rucaparib alone
  viability: 89.7% (active)
[19]; at 0.000305 µM, OCI-P5x cells, without rucaparib
  viability: 97.4% (active)
[19]; at 0.00122 µM, OCI-C5x cells, with rucaparib 10 µM, 100% = cells with rucaparib alone
  viability: 116% (inactive)
[19]; at 0.00122 µM, OCI-C5x cells, without rucaparib
  viability: 113% (inactive)
[19]; at 0.00122 µM, OCI-P5x cells, with rucaparib 20 µM, 100% = cells with rucaparib alone
  viability: 95.9% (active)
[19]; at 0.00122 µM, OCI-P5x cells, without rucaparib
  viability: 103% (inactive)
[19]; at 0.00488 µM, OCI-C5x cells, with rucaparib 10 µM, 100% = cells with rucaparib alone
  viability: 118% (inactive)
[19]; at 0.00488 µM, OCI-C5x cells, without rucaparib
  viability: 117% (inactive)
[19]; at 0.00488 µM, OCI-P5x cells, with rucaparib 20 µM, 100% = cells with rucaparib alone
  viability: 103% (inactive)
[19]; at 0.00488 µM, OCI-P5x cells, without rucaparib
  viability: 105% (inactive)
[19]; at 0.0195 µM, OCI-C5x cells, with rucaparib 10 µM, 100% = cells with rucaparib alone
  viability: 110% (inactive)
[19]; at 0.0195 µM, OCI-C5x cells, without rucaparib
  viability: 118% (inactive)
